# High-throughput results (PubChem BioAssay)
# CDK5 inh: inhibitors of human CDK5/p35 kinase; Q00535+Q15078; Recombinant CDK5/p35, ADP-Glo luminescence, 60 min; inhibition, % at 10 µM; 0.01% of 330,000 active;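 active means highest replicate inhibition of at least 50% and at least 75% of replicates reaching 50%; inconclusive means only one of the two criteria met; inactive means both criteria failed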
# Target sequence (Q00535 whole entry, looked up): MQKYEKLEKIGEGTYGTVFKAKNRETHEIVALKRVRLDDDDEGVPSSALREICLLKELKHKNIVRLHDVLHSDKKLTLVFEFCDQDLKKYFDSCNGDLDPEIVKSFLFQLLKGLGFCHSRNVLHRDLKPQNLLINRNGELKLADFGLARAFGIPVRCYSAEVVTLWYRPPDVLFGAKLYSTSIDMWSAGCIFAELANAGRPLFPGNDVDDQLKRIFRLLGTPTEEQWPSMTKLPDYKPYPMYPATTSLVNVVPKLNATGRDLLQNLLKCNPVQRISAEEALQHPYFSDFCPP
# Target sequence (Q15078 whole entry, looked up): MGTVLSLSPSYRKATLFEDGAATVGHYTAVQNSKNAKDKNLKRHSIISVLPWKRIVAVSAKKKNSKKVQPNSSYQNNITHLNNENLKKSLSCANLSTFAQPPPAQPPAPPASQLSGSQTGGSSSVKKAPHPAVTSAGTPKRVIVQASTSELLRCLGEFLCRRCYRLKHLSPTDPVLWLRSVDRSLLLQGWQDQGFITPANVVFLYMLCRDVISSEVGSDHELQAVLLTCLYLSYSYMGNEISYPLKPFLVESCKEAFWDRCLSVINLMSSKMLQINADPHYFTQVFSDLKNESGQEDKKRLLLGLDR
# dFosB act-1: mouse delta FosB homodimer activation; P13346; 0.99% of 340,000 active; activation, % at 25 µM; AID 493131; purified delta FosB, TAMRA-CDK5 oligo fluorescence polarization; percent of positive-control signal above neutral wells;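 active means mean activation above about 17%, with every replicate also reaching it, limit read from the data, passing the limit was not always enough; inconclusive means only one of the two conditions met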
# Dyrk1A ADPGlo: inhibitors of rat Dyrk1A kinase; ADP-Glo luminescence, NFATc1 peptide; AID 504441; Q63470; inhibition, % at 12.5 µM; 0.43% of 310,000 active; in the data active means inhibition above about 50%
# SMARCA2 activ: activators of SMARCA2 function | MG213 cells, MMTV-luciferase reporter, dexamethasone, overnight | activation, % at 9.1 µM | 1% of 370,000 active | AID 652017; in the data active means activation above about 7.8%
# esBAF inh: inhibitors of esBAF chromatin remodeling in mouse ES cells; Bmi1-luciferase knock-in reporter, 24 h; 100% = twice the neutral-well signal; reporter increase, % at 12.5 µM; 2% of 350,000 active; in the data active means activation above about 40%; inconclusive means no clear call, values can overlap the other calls;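 further: a rise in the Bmi1 reporter signal indicates esBAF inhibition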
# Rtt109 Vps75: inhibitors of Candida albicans Rtt109/Vps75 histone acetyltransferase. Q5AAJ8. purified Rtt109/Vps75, ThioGlo CoA-SH fluorescence, 4 h. inhibition, % at 34.9 µM. 0.16% of 330,000 active. AID 540336;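 active means inhibition of at least 50% in every replicate; inconclusive means best replicate reaches 50% inhibition but some replicates fall short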
# dFosB act-2: delta FosB (mouse) homodimer activation; purified delta FosB, TAMRA-CDK5 oligo fluorescence polarization; normalised: neutral wells 0, positive control 100; activation, % at 24.9 µM; shares compounds with dFosB act-1; 2,400 tested, under 10 active;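 active means highest replicate activation at or above 34% and every replicate reaching that threshold; inconclusive means meets only one of the two criteria; inactive means meets neither criterion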;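 further: higher polarization means more probe DNA bound by delta FosB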
# A number is an active result; n = inactive; u = inconclusive; x = no result shown. Sampled rows, rich in hits. Any-hit rate of the full collection: about 3.2%.
SMILES,CDK5 inh,dFosB act-1,Dyrk1A ADPGlo,SMARCA2 activ,esBAF inh,Rtt109 Vps75,dFosB act-2
COc1cc(C(=O)NCc2ccc(S(N)(=O)=O)cc2)ccc1OCC(=O)Nc1cccc(C(F)(F)F)c1,n,16.6,n,n,n,n,n
O=C1N=C(N2CCOCC2)S/C1=C\c1cccs1,n,n,n,n,n,n,x
O=C(N/N=C/c1cccnc1)c1cccc(NC(=O)c2cccc(Br)c2)c1,n,45,n,n,n,n,n
C[C@H]1CN([C@@H](C)CO)C(=O)c2cc(NC(=O)Cc3ccccc3)ccc2O[C@H]1CN(C)S(=O)(=O)c1ccc(Cl)cc1,x,x,x,x,n,x,x
NC(=O)C1CCN(c2nc(-c3ccccc3Br)cs2)CC1,x,x,x,n,x,x,x
CCc1nnc(NC(=O)CSc2nc(N)c(NC(=O)c3ccc(OC)cc3)c(=O)[nH]2)s1,n,47.6,n,n,n,n,n
O=C(Nc1nc2ccccc2s1)c1cccc(S(=O)(=O)N2CCc3ccccc32)c1,n,34.1,n,n,n,n,n
O=C(Nc1cccc2ccccc12)/C(=C/c1cccc([N+](=O)[O-])c1)NC(=O)c1cccs1,n,24,n,n,x,n,n
O=C(NNC(=O)c1cccc(S(=O)(=O)N2CCc3ccccc32)c1)c1ccccc1,n,n,x,n,x,n,x
C[C@@H]1CN([C@H](C)CO)C(=O)c2cc(NS(=O)(=O)c3cn(C)cn3)ccc2O[C@@H](C)CCCCO[C@@H]1CN(C)S(=O)(=O)c1ccc(F)cc1,x,x,x,x,n,x,x
CCc1nc(SCc2ccc(OC)cc2)n[nH]1,n,n,n,n,n,n,x
COc1ccc(OCCSCc2nnc(NC(=O)Nc3ccc(Cl)cc3)s2)cc1,n,24,n,n,x,n,n
COc1ccc(-c2cc3ccccc3c(=O)o2)cc1,x,x,x,n,x,x,x
O=C(Nc1nc2c(s1)CN(Cc1ccccc1)CC2)c1cccc(S(=O)(=O)N2CCc3ccccc32)c1,n,73.8,n,n,n,n,n
Cc1cccc(-c2ccc([C@H]3[C@H]4CN(C(=O)c5ccc6c(c5)OCO6)CCCCN4[C@H]3CO)cc2)c1,x,x,x,x,n,x,x
O=C(NC1=NCCS1)c1cccs1,n,27,n,n,n,n,n
CCCCNC(=S)N/N=C/c1ccc(OCC(=O)Nc2c(C)cc(C)cc2C)c(OC)c1,n,21.7,n,n,x,n,n
CC(=O)Nc1ccc(C(=O)Nc2cccc(-c3cnc4ccccc4n3)c2)cc1,n,24.1,n,n,x,n,n
Cc1ccc(-n2nc3c(=O)n(CC(=O)NCCc4ccc(Cl)cc4)nc(C)c3c2C)cc1,n,50.6,n,n,n,n,n
CC(=O)c1cccc(OCc2cc(C(=O)N3C[C@H]4CC[C@H]3C4)no2)c1,n,n,n,n,u,n,x
CCC(C)n1c(=O)c(C(=O)Nc2ccccc2S(N)(=O)=O)c(O)c2ccccc21 (centres undefined),n,74,n,n,n,n,n
C=CCn1cccc(C(=O)Nc2ccc(N(C)C)cc2)c1=O,n,n,n,n,u,n,x
O=C(Nc1nccs1)c1ccc2sc([C@H]3C[C@H](O)[C@@H](CO)O3)nc2c1,x,x,x,n,n,x,x
Cc1ccc(NC(=O)NNC(=O)COc2ccc([N+](=O)[O-])cc2)cc1C,n,32,x,n,n,n,n
C[C@@H]1CN([C@@H](C)CO)C(=O)Cc2cc(NC(=O)Nc3ccc(C(F)(F)F)cc3)ccc2O[C@@H]1CN(C)Cc1ccc(C(=O)Nc2ccccc2N)cc1,x,x,x,x,n,x,x
SMILES,CDK5 inh,dFosB act-1,Dyrk1A ADPGlo,SMARCA2 activ,esBAF inh,Rtt109 Vps75,dFosB act-2
CC(Nc1nc(N2CCNCC2)nc2ccccc12)c1ccccc1 (centres undefined),n,48,n,n,x,n,n
CCN1/C(=C/c2ccc3ccccc3[n+]2CC)C=Cc2ccccc21,n,n,n,n,n,u,x
C[C@@H]1CN([C@H](C)CO)C(=O)CCCn2cc(nn2)CO[C@@H]1CN(C)C(=O)C1CC1,x,x,x,x,n,x,x
CO[C@H]1CN(C)C(=O)c2cc(NC(=O)c3ccccc3)ccc2OC[C@H](C)N(C(=O)C2CC2)C[C@@H]1C,x,x,x,x,n,x,x
O=C(C[C@H]1C[C@H]2c3cc(NS(=O)(=O)c4ccc(F)cc4)ccc3O[C@H]2[C@@H](CO)O1)NCC(F)(F)F,x,x,x,x,n,x,x
C[C@@H]1CN([C@H](C)CO)S(=O)(=O)c2ccc(C#CCN(C)C)cc2O[C@H]1CN(C)C(=O)C1CCCCC1,x,x,x,x,n,x,x
O=C(NC(=S)Nc1ccc([N+](=O)[O-])cc1O)C1CCCCC1,n,n,x,n,x,n,x
COCCNC(=O)C[C@H]1C[C@H]2c3cc(NS(=O)(=O)c4ccc(F)cc4)ccc3O[C@H]2[C@@H](CO)O1,x,x,x,x,n,x,x
C[C@H](CO)N1C[C@H](C)[C@@H](CN(C)S(=O)(=O)c2cccs2)Oc2ccc(NS(=O)(=O)c3cccs3)cc2CC1=O,x,x,x,x,n,x,x
C[C@@H]1CN([C@@H](C)CO)S(=O)(=O)c2ccc(-c3ccncc3)cc2O[C@H]1CN(C)C(=O)C1CCCCC1,x,x,x,x,n,x,x
COc1ccc(NC(=O)NNC(=O)COc2ccc(Cl)cc2C)cc1OC,n,45,n,n,n,n,n
CC=Cc1ccc2n(c1=O)C[C@H]1[C@H](CO)[C@@H](C(=O)N[C@@H](C)c3ccccc3)[C@@H]2N1CC (mixture of isomers),x,x,x,x,n,x,x
COc1ccc(NS(=O)(=O)c2ccc(OC)c(NC(=O)CNC(=O)c3ccc(OC)cc3)c2)cc1,n,39,n,n,n,n,n
CCCCCCCCCCCC1N=C(N)NC(CCCO)=C1C(=O)OC (centres undefined),n,42.1,n,n,x,n,u
c1ccc(-c2noc(CN3CCN(c4ccccc4)CC3)n2)cc1,n,n,n,n,n,n,x
Cc1cc(C)c2nc(/N=C(\N)NC(=O)Nc3ccccc3)nc(C)c2c1,n,51.9,n,n,x,n,n
Cc1ccc(NC(=O)Nc2ccccc2)nc1,n,n,n,n,x,n,x
O=C(Cn1cc([N+](=O)[O-])cn1)NC1CCCCCC1,n,n,n,n,n,n,x
CCCNC(=O)Nc1ccc2c(c1)C(=O)N(C)C[C@@H](OC)[C@@H](C)CN(CCC(F)(F)F)[C@H](C)CO2,x,x,x,x,n,x,x
O=C(Nc1nnc(C2CC2)s1)c1cccc(S(=O)(=O)N2CCc3ccccc32)c1,n,51.0,n,n,n,n,n
COc1ccc(N=Cc2nc(-c3ccccc3)oc2OC(=O)c2ccccc2)cc1,n,n,n,n,x,n,x
Cc1ccc(C(=O)OCC(=O)Nc2cccc(Cl)c2C)c(O)c1,n,20,n,n,n,n,n
